Most compounds without a hit are left out; they make up all but 1.4% or so of the library.
Proteasome disasm: blocks ATP-dependent breakdown of the yeast 26S proteasome; anti-FLAG beads, GFP-proteasome disassembly, flow cytometry; inhibition of disassembly, % (no concentration beside the values); actives 0.2% (n = 24,000); AID 751;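 active = inhibition of disassembly above about 33%, limit read from the data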;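 note: higher percent means more bead fluorescence retained so stronger block of disassembly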
S aureus QS inh: S. aureus quorum sensing inhibition; inhibition, % at 2 µM; actives 0.3% (n = 24,000); S. aureus RN6390 RNAIII-GFP reporter, AIP-induced, flow cytometry 3 h;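 active = share of bacteria positive for the green fluorescent reporter and its mean brightness both inhibited by 50% or more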
FPR binder: binds the human formylpeptide receptor FPR | actives 0.74% (n = 24,000) | P21462 | FPR-expressing cells, fluorescent ligand binding, flow cytometry | inhibition, % (concentration not given with the values)
FPRL1 ligand: human FPRL1 ligand, with FPR counter-screen | AID 441 | actives 0.3% (n = 24,000) | FPRL1-expressing cells, fluorescent ligand binding inhibition, flow cytometry | inhibition, % (test concentration not listed) | P25090
Target sequence (P25090 whole entry, looked up): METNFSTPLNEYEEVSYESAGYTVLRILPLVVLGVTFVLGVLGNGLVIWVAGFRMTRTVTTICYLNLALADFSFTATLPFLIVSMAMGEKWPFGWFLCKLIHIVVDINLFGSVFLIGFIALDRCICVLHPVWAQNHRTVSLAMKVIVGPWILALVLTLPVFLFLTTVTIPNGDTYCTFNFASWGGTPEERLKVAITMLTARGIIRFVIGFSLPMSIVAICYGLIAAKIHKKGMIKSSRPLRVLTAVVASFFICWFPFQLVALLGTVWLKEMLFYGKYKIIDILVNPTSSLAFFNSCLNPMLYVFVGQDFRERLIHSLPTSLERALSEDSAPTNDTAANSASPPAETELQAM
Each line names hits and unclear results; the compound was inactive in the other large screens. Cut-off read from the data, not from the text of the source, unless noted: active = inhibition above about 30%; inconclusive = no clear call, values can overlap the other calls; inactive = below that.

CC1=C(C(=O)OC(C)C)[C@]2(C(=O)N(CC(N)=O)c3ccccc32)C(C#N)=C(N)O1	FPRL1 ligand 50
CCN1CCC2(CCNC2)C1 (stereo not drawn)	none

From PubChem
